Data on 36 compounds can be found in PubChem BioAssay.

For one experiment, the target named is Torsin-1A (Homo sapiens) (UniProt O14656). The experiment in a line: torsin A binders from cell lysate, primary screen, small-molecule microarray, wild-type, 635/667 nm (AID 1149). The settings on record: COS7 hTOR1A-WT lysate, 635 nm fluorescence, higher = more signal.
Sequence of Torsin-1A (Homo sapiens) (O14656 whole entry, looked up): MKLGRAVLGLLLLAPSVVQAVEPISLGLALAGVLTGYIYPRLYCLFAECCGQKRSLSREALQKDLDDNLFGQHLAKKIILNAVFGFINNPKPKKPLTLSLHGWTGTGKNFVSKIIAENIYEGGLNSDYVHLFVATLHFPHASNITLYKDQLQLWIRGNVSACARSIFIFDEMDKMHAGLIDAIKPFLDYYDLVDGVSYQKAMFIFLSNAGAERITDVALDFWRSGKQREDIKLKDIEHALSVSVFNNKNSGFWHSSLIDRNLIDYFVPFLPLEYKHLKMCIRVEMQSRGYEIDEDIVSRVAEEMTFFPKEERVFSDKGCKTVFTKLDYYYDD
`O=C(NC1CC1)[C@@H]1c2ccccc2C(=O)N(Cc2ccccc2)[C@H]1c1ccc(CO)cc1`: the composite z-score is -0.892.

In turn, `CC[C@H]1C2=C3C(CC[C@H]4C(OCc5ccc(F)cc5C(F)(F)F)OC[C@](C)([C@@H]34)N(C(=O)OC(C)(C)C)C2)C2COC(=O)OCC21` (some centres not stated) came in with a composite z-score of 0.246.

With `COC(=O)[C@]1(CCS(=O)(=O)c2ccccc2)N=C(c2ccc(OCCCO)cc2)O[C@@H]1c1ccccc1CN=[N+]=[N-]`, the composite z-score was found to be 1.33.

For the compound `C=CCOC(=O)[C@@H]1[C@H]2C(=O)O[C@H](c3ccccc3)[C@H](c3ccccc3)N2[C@H](c2ccc(OCCOC(=O)[C@H]3C[C@H]4C(=O)N[C@@H](CCCCNC(C)=O)C(=O)N4[C@H]3c3cccc(OCCO)c3)cc2)[C@@]12C(=O)Nc1ccc(I)cc12`, the composite z-score came out at 1.01.

Turning to `O=C1OCCC=C[C@H]2OC34C=CCN(c5ccc(Cl)cc5)C(=O)[C@H]3N(CCCCCO)C(=O)[C@@H]4C12` (some centres not stated), the composite z-score stood at 0.0095.

With `COc1ccc(C(O)C2C=CC3C(=O)N(Cc4ccccc4)C(=O)C3N2n2cnnc2)c2ccccc12` (configuration not stated), the composite z-score turned out to be 1.95.

Another experiment has the same target. The experiment in a line: small-molecule binders of mutant TOR1A in lysate, primary screen, cell lysate, small-molecule microarray, COS7 lysate, 635/667 nm fluorescence (AID 1150).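 Further: score pools 667 nm emission and signal to noise measuring lysate protein binding.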 The note with it: COS7 hTOR1A mutant lysate, 635 nm fluorescence, higher = more signal.
Consider `COCCOC(=O)N1C(=O)[C@@]2(c3cc(C#CC4(O)CCCCCC4)ccc31)[C@H](C(N)=O)[C@H]1C(=O)O[C@H](c3ccccc3)[C@H](c3ccccc3)N1[C@@H]2c1ccccc1OCCO`, for which the composite z-score was found to be 0.445.

In the case of `C=CCN1C(=O)[C@@]2(O[C@@H](CCO)[C@H]([Si](C)(C)c3ccc(OC)cc3)[C@H]2C)c2cc(N3C(=O)c4ccccc4Oc4ccccc43)ccc21`, the composite z-score was -0.0355.

Take `C[C@]1(C(=O)NC2CC2)c2ccccc2C(=O)N(Cc2ccc(OC(F)(F)F)cc2)[C@H]1c1ccc(CO)cc1`: the composite z-score was 0.398.

`CC(C)(C)OC(=O)CC[C@]1(C(=O)N2CCOCC2)N=C(c2ccc(OCCCO)cc2)O[C@H]1c1ccccc1` returned a composite z-score of 0.618.

As for `C=C[C@@H](C)[C@H](OC(=O)Nc1ccc(SC)cc1)c1ccc(OCCO)cc1`, the composite z-score was 0.695.

The compound `COC(=O)[C@@]1(Cc2ccc(OC)cc2)[C@H]2c3cc(C(=O)N4CCCC4)n(CCc4cc5ccccc5[nH]4)c3C[C@H]2CN1C(=O)c1ccccc1` gave a composite z-score of 1.38.

Regarding `C=CCNC(=O)[C@@H]1[C@H]2C(=O)O[C@H](c3ccccc3)[C@H](c3ccccc3)N2[C@H](c2ccc(OCCO)cc2)[C@@]12C(=O)N(C(=O)OCCOC)c1ccc(C#CC3=CCCCC3)cc12`, the composite z-score was 0.823.

With `CC(C)C(CO)N1C(=O)[C@]2(C)C3C(=O)OCCC/C=C\[C@H]3OC23C=CCN(c2ccc(Cl)cc2)C(=O)[C@@H]13` (some centres not stated), the composite z-score was -0.856.

Regarding `C=CC[C@H](OC(=O)Nc1ccc(OC)cc1)c1ccc(O)c2ccccc12`, the composite z-score came to 0.696.

In the case of `COc1cc(CO)cc(I)c1O[C@H]1C=C(C(=O)NCCO)C[C@@H](N(Cc2ccc(F)cc2)C(=O)C2CCCO2)[C@@H]1O` (some centres not stated), the composite z-score was -0.0306.

`CCCC[C@@H]1C[C@H]1[C@@H](NC(=O)c1ccccc1)c1ccc(Cl)cc1`: the composite z-score was -0.539.

The compound `CN(C)CCCNC(=O)[C@@H]1c2ccccc2C(=O)N(CC23CC4CC(CC(C4)C2)C3)[C@H]1c1ccc(CO)cc1` registered a composite z-score of 0.808.

`CC(=O)N1Cc2ccccc2C[C@]2(N=C(c3ccc(OCCCO)cc3)O[C@@H]2c2ccccc2)C1=O` had a composite z-score of 0.297.

`C=CCOC(=O)[C@H]1[C@@H]2C(=O)O[C@@H](c3ccccc3)[C@@H](c3ccccc3)N2[C@@H](c2ccc(OCCOC(=O)[C@H]3C[C@H]4C(=O)N[C@@H](Cc5ccccc5)C(=O)N4[C@H]3c3ccc(O)cc3)cc2)[C@]12C(=O)Nc1ccc(I)cc12` gave a composite z-score of 0.691.

As for `COC(=O)C1(Cc2ccccc2)C=C2C(=C(C(C)C)C(=O)C2C)CN1` (configuration not stated), the composite z-score is 0.707.

Regarding `C=CC[C@]12N=C(c3ccc(OCCCO)cc3)O[C@H]1c1ccccc1N(C)C2=O`, the composite z-score stood at 0.468.

In turn, `CC=CC(O)C1C=CC2C(=O)N(C)C(=O)C2N1N1CCCCC1` (configuration not stated) returned a composite z-score of 0.71.

Take `CCCNC(=O)[C@@]1(c2ccc([N+](=O)[O-])cc2)CC(=O)N(C2CCCCC2)[C@@H]1c1ccc(CO)cc1I`: the composite z-score amounted to 0.451.

Compound `O=C1C[C@@](C(=O)NCC(F)(F)F)(c2ccc([N+](=O)[O-])cc2)[C@@H](c2ccc(CO)cc2)N1C1CCCCC1` showed a composite z-score of 1.57.

`CCOC(=O)C[C@H]1[C@H](OC(=O)c2ccccc2-c2ccccc2)[C@@H](NC(=O)CC(C)C)c2cc(OCCCO)ccc2N1C(=O)c1ccc2ccccc2n1` came in with a composite z-score of 0.0401.

Turning to `COc1ccc(C(O)C2C=CC3C(=O)N(C)C(=O)C3N2N2CCCCC2)cc1` (configuration not stated), the composite z-score is 0.849.

For `CCCCC(CC)C(O)C1C=CC2C(=O)N(c3ccccc3)C(=O)C2N1Nc1ccc([N+](=O)[O-])cc1` (configuration not stated), the composite z-score is 0.923.

Consider `C=C(C(=O)CC[C@H](OC(C)=O)c1cccc(OCCO)c1)C(C)C`, for which the composite z-score is -0.241.

`C=C(/C(=C/C[C@@H](OC(=O)c1ccncc1)c1ccccc1OCCO)c1cc(C(=O)OC)ccc1OC)C(C)C` returned a composite z-score of 1.29.

As to `COc1ccc([Si](C)(C)[C@H]2[C@H](CCn3cc([C@H](O)c4ccccc4)nn3)O[C@@]3(C(=O)N(Cc4ccc(N5CCOC5=O)cc4)c4ccccc43)[C@@H]2C)cc1`, the composite z-score is -1.35.

As to `CC(C)OC(=O)CC(=O)CC(O)c1cccc(C#N)c1` (configuration not stated), the composite z-score came out at 1.97.

Take `COc1cc(CO)cc(I)c1O[C@H]1C=C(C(=O)NCCO)C[C@@H](NCc2ccccc2F)[C@@H]1O`: the composite z-score was -0.175.

`CC(C)CN1C(=O)[C@@]2(Cc3ccccc31)c1ccccc1C(=O)N(Cc1ccccc1C(F)(F)F)[C@H]2c1ccc(CO)cc1`: the composite z-score was -0.727.

As for `CCOC(=O)[C@@H]1[C@@H]2C(=O)N(CC)C(=O)[C@@H]2C[C@@H]1Sc1ccccc1`, the composite z-score is 0.975.

For the compound `C=CC[C@@H](OC(=O)Nc1ccc(OC)cc1)c1ccc(OCCO)cc1`, the composite z-score is -3.

As for `O=C(NC1CC1)[C@@H]1c2ccccc2C(=O)N(Cc2ccccc2)[C@H]1c1ccc(CO)cc1`, the composite z-score was -0.665.

Compound `CC[C@H]1C2=C3C(CC[C@H]4C(OCc5ccc(F)cc5C(F)(F)F)OC[C@](C)([C@@H]34)N(C(=O)OC(C)(C)C)C2)C2COC(=O)OCC21` (some centres not stated) showed a composite z-score of 0.666.

Consider `COC(=O)[C@]1(CCS(=O)(=O)c2ccccc2)N=C(c2ccc(OCCCO)cc2)O[C@@H]1c1ccccc1CN=[N+]=[N-]`, for which the composite z-score stood at 0.69.

As to `C=CCOC(=O)[C@@H]1[C@H]2C(=O)O[C@H](c3ccccc3)[C@H](c3ccccc3)N2[C@H](c2ccc(OCCOC(=O)[C@H]3C[C@H]4C(=O)N[C@@H](CCCCNC(C)=O)C(=O)N4[C@H]3c3cccc(OCCO)c3)cc2)[C@@]12C(=O)Nc1ccc(I)cc12`, the composite z-score was found to be 0.495.

Take `O=C1OCCC=C[C@H]2OC34C=CCN(c5ccc(Cl)cc5)C(=O)[C@H]3N(CCCCCO)C(=O)[C@@H]4C12` (some centres not stated): the composite z-score was determined as 1.05.

In turn, `COc1ccc(C(O)C2C=CC3C(=O)N(Cc4ccccc4)C(=O)C3N2n2cnnc2)c2ccccc12` (configuration not stated) returned a composite z-score of 0.432.
